Laboratory results published in PubChem BioAssay (NCI).
Compounds without any hit were thinned out: in the full panel of roughly 83,000, 20% have a hit.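 Each cell line was grown in a 96-well plate and treated with one concentration of compound for 48 hours. Values below 10 were considered active.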 A number with no mark means an inactive call. Active and inactive are the calls of the source.

Test system: MDA-MB-468 breast
Assay: NCI-60 one-dose screen, 48 h (100 = growth as untreated, 0 = no growth, -100 = all killed)
Details: 10 µM unless noted

| SMILES | growth |
| --- | --- |
| O=c1cc(N/N=C/c2ccc(F)cc2)c2cc(Cl)ccc2[nH]1 | 73% |
| O=C(OC(OC(=O)c1cc(Cl)cc(Cl)c1)c1cccc2ccccc12)c1ccccc1 (centres undefined) | 111% |
| CCOC(=O)c1c(-c2ccc(O)cc2)c(C#N)c2c(C#N)c(N)nn2c1N | 35.2% |
| Nc1ccc2c(c1)Cc1cc(NC(=O)C(F)(F)F)ccc1-2 | 75.7% |
| O=C1CCC23OC(C(O)c4ccccc4N12)C1C(Br)=NOC13 (centres undefined) | 115% |
| CCCCc1oc2ccccc2c1C(=O)c1cc(I)c(OCCN(CC)CC)c(I)c1 | -87.4% (active) |
| COc1cc(CNc2ccccc2C(=O)N2CCN(C(=O)c3cc(-c4cc(OC)c(OC)c(OC)c4)n4nc(-c5ccccc5)cc4n3)CC2)cc(OC)c1OC | 23.1% |
| O=C(Cn1cccc(Nc2ccccc2)c1=O)Nc1ccccc1 | 95.1% |
| COc1cc2oc(-c3cccc(NC(=O)Nc4ccc5c(c4)OCO5)c3)cc(=O)c2c(OC)c1OC | 75.2% |
| COC(=O)CCC(=O)C(=O)OC | 52.9% [10 mM] |
| Oc1cccc(-c2nc3sccn3c2-c2ccncn2)c1 | 83% |
| C#Cc1nc(/C=C/CCCCCCC(=O)NO)cs1 | 54.8% |
| Nc1cc(C(=O)N/N=C\c2ccc(OC(F)F)c(OC3CCCC3)c2)nn1CC(O)c1ccccc1 (centres undefined) | 106% |
| COc1ccc2cc(-c3nc4ccc(C)cn4c3NCc3ccco3)c(=O)[nH]c2c1 | 67.1% |
| C#CCNC1CCC(c2csc(C#C)n2)=C1C (centres undefined) | 58.9% |
| Nc1nc(Nc2ccc(Cl)cc2)nn1S(=O)(=O)c1ccc(-c2ccc(F)cc2)cc1 | 96.2% |
| COc1cc2ncnc(Nc3ccc(S(=O)(=O)Nc4cc(C)on4)cc3)c2cc1OCCCN1CCN(c2ccc(F)cc2)CC1 | 103% |
| O=C(CCC(=O)c1nc2ncccc2[nH]1)NN1C(=O)CSC1c1ccc(Cl)cc1 (centres undefined) | 112% |
| Cn1cc(C(=O)c2nc(-c3c[nH]c4ccccc34)no2)c2ccccc21 | -4.38% (active) |
| Cc1cccc2cc(/C=C/C(=O)/C=C/c3ccc(Cl)cc3)c(=O)[nH]c12 | 61.7% |

| SMILES | growth |
| --- | --- |
| C[C@H]1[C@H]2C3=CC[C@@H]4[C@@]5(C)C/C(=C/c6ccncc6)C(=O)C(C)(C)[C@@H]5CC[C@@]4(C)[C@]3(C)CC[C@@]2(C(=O)N2CCN(C)CC2)CC[C@@H]1C | 41.1% |
| COc1cc(CNC(=O)CCSc2nc3ccccc3c(=O)n2Cc2cc(OC)c(OC)c(OC)c2)cc(OC)c1OC | 1.82% (active) |
| Cn1cc(-c2cc(N)n3nc(-c4cn(C)c5ccc(F)cc45)cc3n2)c2cc(F)ccc21 | 12.3% |
| OC(c1cc2ccc(C(F)(F)F)cc2c2cc(C(F)(F)F)ccc12)C1CCCCN1 (centres undefined) | -74% (active) |
| CCN(CC)CCOc1cccc2c1C(=O)c1ccccc1C2=O | 91.4% |
| CC[C@]1(O)C[C@@H]2CN(CCc3c([nH]c4ccccc34)[C@@](C(=O)OC)(c3cc4c(cc3OC)N(C)[C@H]3[C@@](O)(C(N)=O)[C@H](O)[C@]5(CC)[C@@H]6C[C@@H]6CN6CC[C@]43[C@@H]65)C2)C1 | 43.8% |
| CNC(=O)c1ccccc1Nc1nc(Nc2cc(OC)c(OC)c(OC)c2)ncc1Br | -46.6% (active) |
| CS(=O)(=O)Nc1cc(-c2ccc3ncnc(Nc4ccc(OCc5ccccn5)c(Cl)c4)c3c2)cnc1Cl | -55.4% (active) |
| COc1ccc(N(Cc2cc(OC)c(OC)c(OC)c2)C2OC(=O)c3ccccc32)cc1 (centres undefined) | 24.2% |
| CSc1nc2c(c(=O)[nH]1)N=C1c3ccccc3C(=O)C1C(c1ccc(F)cc1)N2 (centres undefined) | 21.7% |
| COc1ccc(-c2cc(-c3cc(OC)c(OC)c(OC)c3)c(C#N)c(=O)n2CCCCC(=O)NO)cc1 | 72.3% |
| C[C@H](Nc1ncnc2ccc(-c3cnc(Cl)c(NS(C)(=O)=O)c3)cc12)c1ccccc1 | -62.4% (active) |
| COc1cc(C2CC(=O)Nc3c2c(C)nn3-c2nc3ccccc3[nH]2)cc(OC)c1O (centres undefined) | 18.5% |
| O=C(/C=C/c1ccc(F)cc1)Nc1ncc(Cc2ccc(F)cc2)s1 | 8.11% (active) |
| CNc1nc(S(=O)c2ccc(C#N)cc2)nc2ccccc12 (centres undefined) | -4.09% (active) |
| COc1ccc(-c2cc(-c3ccc(Cl)cc3)nc(SCCCCCCC(=O)NO)n2)cc1 | 12.7% |
| CCOC(=O)c1c(C)nc2c(c1N)C(=O)C(=O)N2Cc1ccc(C(F)(F)F)cc1 | 77.8% |
| CC(C)=CCC[C@](C)(O)[C@H]1CC[C@]2(C)[C@@H]1CC[C@@H]1[C@@]3(C)C/C(=C/c4ccccc4)C(=O)C(C)(C)[C@@H]3CC[C@]12C | 94.7% |
| COC1C/C(=N\O)C2OC(c3ccccc3)OCC2O1 (centres undefined) | 105% |
